Entries with a potency or affinity are not part of this list. Active and inactive are the calls of the source. No rule for the calls is given here.
Assay: mammalian cell cytotoxicity, dose response, cytotoxicity control, plate reader, cherry-pick samples (AID 504397)
Details: plate reader viability; series mostly up to 35 µM

| Compound | outcome |
| --- | --- |
| O=C(CCNS(=O)(=O)c1ccc2[nH]c(=O)oc2c1)NCc1ccccc1 | inactive |
| CS(=O)(=O)Nc1ccccc1C(=O)NC1CC2CCC1C2 (stereo unspecified) | inactive |
| CN(C(=O)COC(=O)c1cn(-c2ccccc2)nc1-c1ccccc1)C1CCS(=O)(=O)C1 (stereo unspecified) | inactive |
| COc1ccccc1N1CCN(c2ncc(C(=O)N3CCN(c4cccc(Cl)c4)CC3)c3ccccc23)CC1 | inactive |
| COC(=O)C1CCCN1S(=O)(=O)c1ccc2ccccc2c1 (stereo unspecified) | inactive |
| Cc1ccccc1NS(=O)(=O)c1ccc(C(=O)NCC(c2ccccc2)N(C)C)cc1 (stereo unspecified) | inactive |
| Cc1ccc(C(=O)c2c3ccc(C(F)(F)F)cc3nn2CCC(N)=O)cc1 | inactive |
| O=C(Nc1ccc2c(c1)CCC2)c1ccccc1Br | inactive |
| Cc1ccc(NC(=O)CCc2ccc(S(=O)(=O)NC3CCCCC3)cc2)cc1 | inactive |
| CN(C)CCCN(C(=O)c1cc(-c2cccs2)nc2ccccc12)c1nc2ccc(F)cc2s1 | inactive |
| O=C(COC(=O)c1ccccc1Cc1ccccc1)NC1CCS(=O)(=O)C1 (stereo unspecified) | inactive |
| O=c1c(-c2ccccc2)c(O)c2ccccc2n1-c1ccccc1 | inactive |
| CC1(c2ccc(OCC#N)cc2)C=C(c2ccc(OCC#N)cc2)n2nc(C(F)(F)F)nc2N1 (stereo unspecified) | inactive |
| NC(=NCCCCCCN=C(N)/N=C(\N)Nc1ccc(Cl)cc1)/N=C(\N)Nc1ccc(Cl)cc1 | inactive |
| CS(=O)(=O)Cc1ccc(C(=O)N(CCc2ccccc2)Cc2ccccc2)cc1 | inactive |
| O=C(c1cnc2n(c1=O)CCS2)N1CCN(C(c2ccccc2)c2ccc(Cl)cc2)CC1 (stereo unspecified) | inactive |

| Compound | outcome |
| --- | --- |
| COc1cccc(/C=N/NC(=O)c2nnn(-c3nonc3N)c2C(C)C)c1OCc1ccc(F)cc1 | inactive |
| CCCCNC(=S)N=Nc1c(O)n(Cc2ccccc2)c2ccccc12 | inactive |
| COc1ccc(-n2nc(C(=O)NCC(=O)N3CCC(C)CC3)c3ccccc3c2=O)cc1 | inactive |
| CN(C)CCN(C(=O)c1ccc2ccccc2c1)c1nc2ccc(Br)cc2s1 | inactive |
| Nc1nonc1-n1nnc(C(=O)N/N=C/c2ccoc2)c1CSc1ccccc1 | inactive |
| CC(/C=N\NC(=O)CN1CCN(S(=O)(=O)c2ccc(C)cc2)CC1)=C\c1ccccc1 | inactive |
| CCn1cc(/C=C(\NC(=O)c2ccccc2Cl)C(=O)N2CCOCC2)c2ccccc21 | inactive |
| O=C(C(Cc1ccccc1)N1C(=O)c2ccccc2C1=O)N1c2ccccc2CCc2ccccc21 (stereo unspecified) | inactive |
| Cc1ccc(OCCn2c3ccccc3n3nc(C)c(=O)nc23)cc1 | inactive |
| COc1ccc(-n2c(SCc3ccc([N+](=O)[O-])cc3)nnc2-c2ccc(C)cc2)cc1 | inactive |
| CCn1nnnc1SCC(=O)Nc1nc(C)c(C)s1 | inactive |
| Nc1nnnn1/N=C/c1ccccc1OCc1ccc(Cl)cc1Cl | inactive |
| CN1C(=O)/C(=C/c2cccc(Cl)c2)Sc2ccc(C(=O)N3CCOCC3)cc21 | inactive |
| CC(C)c1c(C(=O)N/N=C/c2cccc3ccccc23)nnn1-c1nonc1N | inactive |
| CCOc1ccc(N(Cc2ccc(OC)cc2)C(=O)c2ccco2)cc1 | inactive |
